In PubChem BioAssay (NCI):
This is part of a sample that, as a whole, favours compounds with a hit. Of some 83,000 tested, about 20% had one in any assay.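 Testing used 96-well plates and a 48-hour single-concentration exposure. Example: -40 means 40% of the starting cells died.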 The source made the active and inactive calls. The calls were made as follows: active = growth percent below 10; inactive = the rest. Starred links: 1 amine or outer side, 2 acyl side, 3 side chain; linkers in the order of their positions; H or OH if unused. Positions of bridges follow the written chain, without caps; N, C: chain ends. Non-standard residues stand in square brackets, D forms with d. Residues, ends and D or L forms follow the SMILES beside them. Chains are numbered I, II in the order given. Actinocin(9to1) = Cc1c2oc3c(C)ccc(C(=O)[*:1])c3nc-2c(C(=O)[*:2])c(N)c1=O; aThr = C[C@H](O)[C@H](N)C(=O)O; NMeV = CN[C@H](C(=O)O)C(C)C; Sar = CNCC(=O)O

Experiments:
Experiment in all cases: NCI-60 one-dose screen, 48 h (100 = growth as untreated, 0 = no growth, -100 = all killed)
NCI-H23 lung = tested on: NCI-H23 lung
NCI-H226 lung = tested on: NCI-H226 lung
NCI-H322M lung = tested on: NCI-H322M lung
HOP-62 NSCLC = tested on: HOP-62 NSCLC
NCI-H460 lung = tested on: NCI-H460 lung
NCI-H522 lung = tested on: NCI-H522 lung
A549/ATCC NSCLC = tested on: A549/ATCC NSCLC
786-0 renal = tested on: 786-0 renal
COLO 205 colon = tested on: COLO 205 colon
DU-145 prostate = tested on: DU-145 prostate
K-562 leukemia = tested on: K-562 leukemia
MDA-MB-231 breast = tested on: MDA-MB-231 breast
SF-268 CNS = tested on: SF-268 CNS
SF-295 CNS = tested on: SF-295 CNS
SF-539 CNS = tested on: SF-539 CNS
UACC-257 melanoma = tested on: UACC-257 melanoma
M14 melanoma = details: 10 µM
HOP-92 NSCLC = tested on: HOP-92 NSCLC
MALME-3M melanoma = tested on: MALME-3M melanoma
RXF 393 renal = tested on: RXF 393 renal

Measured: growth

Cc1cnc(/C=N\NC(N)=S)c2cccc(N)c12
inactive: HOP-62 NSCLC; 10 µM 11.3% | A549/ATCC NSCLC; 10 µM 11.6% | COLO 205 colon; 10 µM 15.1% | K-562 leukemia; 10 µM 30.6% | MDA-MB-231 breast; 10 µM 34.2%
active: NCI-H23 lung; 10 µM 7.29% | NCI-H226 lung; 10 µM 4.78% | NCI-H322M lung; 10 µM -21.9% | NCI-H460 lung; 10 µM 1.79% | NCI-H522 lung; 10 µM -1.74% | 786-0 renal; 10 µM 6.81% | DU-145 prostate; 10 µM -15.6% | SF-268 CNS; 10 µM 2.26% | SF-295 CNS; 10 µM -29.9% | SF-539 CNS; 10 µM -47.9% | UACC-257 melanoma; 10 µM -30.6% | M14 melanoma -24.7%

CSc1ccc2c(c1)C(N1CCN(C)CC1)Cc1ccccc1S2 (centres undefined)
inactive: NCI-H23 lung; 10 µM 56% | NCI-H226 lung; 10 µM 55.3% | NCI-H460 lung; 10 µM 29% | A549/ATCC NSCLC; 10 µM 52.7% | 786-0 renal; 10 µM 53.6% | DU-145 prostate; 10 µM 34% | RXF 393 renal; 10 µM 25.1% | SF-268 CNS; 10 µM 36.7% | SF-295 CNS; 10 µM 44.1% | SF-539 CNS; 10 µM 60.1%
active: HOP-92 NSCLC; 10 µM 5.58% | COLO 205 colon; 10 µM -75.1% | MALME-3M melanoma; 10 µM -46.6% | MDA-MB-231 breast; 10 µM -11.6% | UACC-257 melanoma; 10 µM -61.6%

COc1cc(C(C)(C)C)cc(OC)c1C(O)(c1c(OC)cc(C(C)(C)C)cc1OC)c1c(OC)cc(C(C)(C)C)cc1OC
active: NCI-H23 lung; 10 µM -51.2% | NCI-H226 lung; 10 µM -65.7% | NCI-H322M lung; 10 µM -68.6% | HOP-62 NSCLC; 10 µM -95.3% | NCI-H460 lung; 10 µM -82.1% | HOP-92 NSCLC; 10 µM -66.2% | NCI-H522 lung; 10 µM -56.4% | A549/ATCC NSCLC; 10 µM -54.4% | 786-0 renal; 10 µM -96.6% | COLO 205 colon; 10 µM -89.2% | DU-145 prostate; 10 µM -100% | K-562 leukemia; 10 µM -89.4% | MALME-3M melanoma; 10 µM -80.8% | MDA-MB-231 breast; 10 µM -85.2% | RXF 393 renal; 10 µM -27.4% | SF-268 CNS; 10 µM -77% | SF-295 CNS; 10 µM -78.9% | UACC-257 melanoma; 10 µM -46.1% | M14 melanoma -94.6%

Cc1cc(NCCCN(C)C)c2ccc3c(ccc4c(NCCCN(C)C)cc(C)nc43)c2n1
active: NCI-H23 lung; 10 µM -45.2% | NCI-H226 lung; 10 µM -56.6% | NCI-H322M lung; 10 µM -40.7% | HOP-62 NSCLC; 10 µM -22.3% | NCI-H460 lung; 10 µM -77.7% | HOP-92 NSCLC; 10 µM -51.2% | NCI-H522 lung; 10 µM -72.8% | A549/ATCC NSCLC; 10 µM -22.4% | 786-0 renal; 10 µM -35.2% | COLO 205 colon; 10 µM -82.8% | DU-145 prostate; 10 µM -92.6% | K-562 leukemia; 10 µM -52.9% | MALME-3M melanoma; 10 µM -89.2% | MDA-MB-231 breast; 10 µM -77.4% | RXF 393 renal; 10 µM -83.4% | SF-268 CNS; 10 µM -86.1% | SF-295 CNS; 10 µM -76.2% | SF-539 CNS; 10 µM -96% | UACC-257 melanoma; 10 µM -51.6% | M14 melanoma -82.9%

BrC/C=C/C[P+](c1ccccc1)(c1ccccc1)c1ccccc1
inactive: NCI-H23 lung; 10 µM 84.2% | NCI-H226 lung; 10 µM 76.2% | NCI-H322M lung; 10 µM 96.5% | HOP-62 NSCLC; 10 µM 27.4% | NCI-H460 lung; 10 µM 57.4% | HOP-92 NSCLC; 10 µM 60.4% | NCI-H522 lung; 10 µM 40% | A549/ATCC NSCLC; 10 µM 44% | 786-0 renal; 10 µM 46.2% | COLO 205 colon; 10 µM 16.5% | DU-145 prostate; 10 µM 39.7% | K-562 leukemia; 10 µM 17.5% | MALME-3M melanoma; 10 µM 60.6% | MDA-MB-231 breast; 10 µM 77.4% | RXF 393 renal; 10 µM 81.8% | SF-268 CNS; 10 µM 58.7% | SF-295 CNS; 10 µM 38.2% | SF-539 CNS; 10 µM 10% | UACC-257 melanoma; 10 µM 47.9% | M14 melanoma 49.9%

Cc1c2oc3c(C)ccc(C(=O)N[C@@H]4C(=O)N[C@H](C(C)C)C(=O)N5CCC[C@H]5C(=O)N(C)CC(=O)N(C)[C@@H](C(C)C)C(=O)O[C@H]4C)c3nc-2c(C(=O)N[C@@H]2C(=O)N[C@H](C(C)C)C(=O)N3CCC[C@H]3C(=O)N(C)CC(=O)N(C)[C@@H](C(C)C)C(=O)O[C@H]2C)c(N)c1=O (I: [aThr][dV]P[Sar][NMeV] / II: [aThr][dV]P[Sar][NMeV]; ester I:1-I:C, II:1-II:C; linker I:N-II:N via Actinocin(9to1))
inactive: NCI-H23 lung; 0.0025 µM 53.2% | NCI-H226 lung; 0.0025 µM 57.3% | NCI-H322M lung; 0.0025 µM 64.7% | HOP-62 NSCLC; 0.0025 µM 41.2% | NCI-H460 lung; 0.0025 µM 16.7% | HOP-92 NSCLC; 0.0025 µM 50.7% | NCI-H522 lung; 0.0025 µM 33.9% | A549/ATCC NSCLC; 0.0025 µM 36.8% | 786-0 renal; 0.0025 µM 41.8% | COLO 205 colon; 0.0025 µM 44.2% | DU-145 prostate; 0.0025 µM 41.6% | K-562 leukemia; 0.0025 µM 18.8% | MALME-3M melanoma; 0.0025 µM 66.3% | MDA-MB-231 breast; 0.0025 µM 64.2% | RXF 393 renal; 0.0025 µM 31.1% | SF-268 CNS; 0.0025 µM 46.1% | SF-295 CNS; 0.0025 µM 62.4% | SF-539 CNS; 0.0025 µM 25.5% | UACC-257 melanoma; 0.0025 µM 30.6%
active: NCI-H23 lung; 10 µM -50.9% | NCI-H226 lung; 10 µM -12.4% | NCI-H322M lung; 10 µM 7.68% | HOP-62 NSCLC; 10 µM -16.9% | NCI-H460 lung; 10 µM -22.4% | HOP-92 NSCLC; 10 µM -16.3% | NCI-H522 lung; 10 µM -38.4% | A549/ATCC NSCLC; 10 µM -38.9% | 786-0 renal; 10 µM -3.24% | COLO 205 colon; 10 µM -56.7% | DU-145 prostate; 10 µM -30.5% | K-562 leukemia; 10 µM 0.49% | MALME-3M melanoma; 10 µM -61.4% | MDA-MB-231 breast; 10 µM -2.13% | RXF 393 renal; 10 µM -45.9% | SF-268 CNS; 10 µM -9.34% | SF-295 CNS; 10 µM -8.12% | SF-539 CNS; 10 µM -54.7% | UACC-257 melanoma; 10 µM -29.8%

S=c1[nH]nc(Cc2ccccc2)c(=S)[nH]1
inactive: NCI-H23 lung; 10 µM 92.5% | NCI-H226 lung; 10 µM 103% | NCI-H322M lung; 10 µM 97.7% | HOP-62 NSCLC; 10 µM 97.7% | NCI-H460 lung; 10 µM 104% | HOP-92 NSCLC; 10 µM 100% | NCI-H522 lung; 10 µM 88% | A549/ATCC NSCLC; 10 µM 94.7% | 786-0 renal; 10 µM 106% | COLO 205 colon; 10 µM 106% | DU-145 prostate; 10 µM 100% | K-562 leukemia; 10 µM 94.6% | MALME-3M melanoma; 10 µM 98.3% | MDA-MB-231 breast; 10 µM 113% | RXF 393 renal; 10 µM 103% | SF-268 CNS; 10 µM 90.3% | SF-295 CNS; 10 µM 99.8% | SF-539 CNS; 10 µM 102% | UACC-257 melanoma; 10 µM 102% | M14 melanoma 101%
